In PubChem BioAssay (NCI):
Where “and” joins values, the source holds several entries; their conditions need not be identical. Equal entries are not always repeated. Compounds without any hit were thinned out: in the full panel of roughly 83,000, 20% have a hit.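 96-well plates, one dose, 48 hours. Percent growth reported; active if below 10.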 Values without a mark were called inactive. Calls of active or inactive are those of the source.

Legend:
Experiment in all cases: NCI-60 one-dose screen, 48 h (100 = growth as untreated, 0 = no growth, -100 = all killed)
Details in all cases: 10 µM unless noted
NCI-H23 lung = system: NCI-H23 lung
NCI-H226 lung = system: NCI-H226 lung
NCI-H322M lung = system: NCI-H322M lung
HOP-62 NSCLC = system: HOP-62 NSCLC
NCI-H460 lung = system: NCI-H460 lung
HOP-92 NSCLC = system: HOP-92 NSCLC
NCI-H522 lung = system: NCI-H522 lung
786-0 renal = system: 786-0 renal
COLO 205 colon = system: COLO 205 colon
DU-145 prostate = system: DU-145 prostate
K-562 leukemia = system: K-562 leukemia
MALME-3M melanoma = system: MALME-3M melanoma
MDA-MB-231 breast = system: MDA-MB-231 breast
RXF 393 renal = system: RXF 393 renal
SF-268 CNS = system: SF-268 CNS
SF-295 CNS = system: SF-295 CNS
SF-539 CNS = system: SF-539 CNS
UACC-257 melanoma = system: UACC-257 melanoma
M14 melanoma = system: M14 melanoma
A549/ATCC NSCLC = system: A549/ATCC NSCLC

| SMILES | growth (NCI-H23 lung) | growth (NCI-H226 lung) | growth (NCI-H322M lung) | growth (HOP-62 NSCLC) | growth (NCI-H460 lung) | growth (HOP-92 NSCLC) | growth (NCI-H522 lung) | growth (786-0 renal) | growth (COLO 205 colon) | growth (DU-145 prostate) | growth (K-562 leukemia) | growth (MALME-3M melanoma) | growth (MDA-MB-231 breast) | growth (RXF 393 renal) | growth (SF-268 CNS) | growth (SF-295 CNS) | growth (SF-539 CNS) | growth (UACC-257 melanoma) | growth (M14 melanoma) | growth (A549/ATCC NSCLC) |
| --- | --- | --- | --- | --- | --- | --- | --- | --- | --- | --- | --- | --- | --- | --- | --- | --- | --- | --- | --- | --- |
| Nc1c(S(=O)(=O)O)cc(Br)c2c1C(=O)c1ccccc1C2=O | 103% | 98.2% and 99.6% | 95.6% and 106% | 88.1% and 111% | 102% and 106% | 73.4% | 83% | 106% and 110% | 97.5% and 106% | 106% and 116% | 101% and 96.6% | 97.6% and 116% | 115% and 107% | 111% and 98.7% | 102% and 106% | 104% and 100% | 104% and 101% | 83.3% | 117% and 110% | – |
| O=[N+]([O-])c1ccc(NC(c2ccccc2)c2ccc3cccnc3c2O)cc1 (stereo not drawn) | 32% | 16.6% | 29.8% | 26.5% | -16% (active) | 62.5% | 17.9% | 18.3% | 30.3% | 22.5% | 13% | 17.2% | 44.1% | 43.9% | 12.9% | 14.5% | 14% | -4.88% (active) | 8.95% (active) | – |
| CCc1ccccc1-n1[nH]c(C)c(C=N)c1=O | 102% | 89% | 106% | 135% | 109% | 98.6% | 102% | 112% | 120% | 118% | 96.5% | 94.4% | 106% | 103% | 114% | 99.3% | 100% | 116% | – | – |
| O=c1[nH]c(=O)n(C2OC(CO)C(O)C2O)cc1I (stereo not drawn) | 104% and 108% | 91.8% and 117% | 100% and 102% | 101% and 96.4% | 116% and 125% | 77.7% | 80.5% and 112% | 105% and 108% | 114% and 102% | 117% and 112% | 95.1% and 128% | 100% and 107% | 109% and 111% | 114% and 123% | 102% and 112% | 125% and 102% | 105% and 102% | 97.3% and 101% | 104% and 90.5% | – |
| Oc1cccnc1CN1CCOCC1 | 110% and 95.7% | 99.1% and 95.7% | 98.3% and 102% | 96.6% and 92.7% | 114% and 109% | 88.4% and 84.8% | 93.8% and 120% | 105% and 101% | 102% and 110% | 108% and 116% | 108% and 105% | 106% | 104% and 86.9% | 114% and 112% | 106% and 116% | 111% and 105% | 92.6% and 94.9% | 99.6% and 98.2% | – | – |
| CCNC1=CC(=O)c2ncccc2C1=O | -49.7% (active) | 33.9% | 13.9% | -42.5% (active) | -78.3% (active) | 145% | -46.3% (active) | 83.6% | -62.5% (active) | -92.9% (active) | 21.2% | -84.6% (active) | 51.2% | 99% | 58.3% | -71.1% (active) | -59.3% (active) | -13.5% (active) | -87.4% (active) | – |
| COCCCNC1=C(C#N)C(=O)NC(c2cccs2)S1 (stereo not drawn) | – | 98.4% | 95.4% | 99.9% | 99.2% | 107% | 127% | 106% | 110% | 107% | 153% | 104% | 106% | 96.9% | 104% | 96.4% | 85.2% | 111% | 110% | 103% |
| O=C(O)c1c2c(nc3ccccc13)Cc1ccccc1-2 | – | 115% and 95% | 119% and 87.4% | 118% and 88.9% | 105% and 102% | 92.3% and 96.5% | 113% and 104% | 108% and 101% | 109% and 107% | 108% and 94.4% | 115% and 99.1% | 105% and 86.8% | 107% and 102% | 182% and 114% | 95.4% and 86.9% | 104% and 81.9% | 116% and 91.4% | 85.8% and 103% | 91.5% and 96% | 97.9% and 107% |
| CC(C)(C)C1CCC(=NO)CC1 (stereo not drawn) | – | 99.9% | 106% | 95.9% | 99.6% | 71.4% | 92.5% | 94.5% | 117% | 112% | 128% | 103% | 104% | 90.6% | 109% | 98.3% | 96.2% | 76.4% | 100% | 91.6% |
| Cc1cc(-c2ccc(N=Nc3c(C)nn(-c4ccc(S(=O)(=O)O)cc4)c3O)c(C)c2)ccc1N=Nc1ccc(O)c(C(=O)O)c1 | – | 82.2% | 107% | 87.7% | 109% | 109% | 87.9% | 103% | 94% | 108% | 104% | 111% | 97.2% | 113% | 97.6% | 93.4% | 101% | 101% | 107% | – |
| O=C1Cc2ccccc2C(=O)N1 | – | 101% | 96.3% | 84.6% | 110% | 49.9% | 77.2% | 82.1% | 99.2% | 112% | 46.9% | 104% | 44.1% | 99.1% | 97% | 102% | 103% | 89.4% | 95.3% | 86.1% |
| CCOC(=O)C1=CC(=O)CC(C)(C)O1 | – | 114% and 95.3% | 99.2% and 125% | 109% and 107% | 107% and 109% | 93.5% and 97.1% | 79.7% and 96.2% | 110% and 116% | 105% and 111% | 123% and 110% | 42% and 104% | 112% and 110% | 114% and 106% | 118% and 114% | 108% and 103% | 125% and 114% | 110% and 109% | 106% and 95.7% | – | – |
